Experiment [1] in a line: Wnt pathway potentiators raising nuclear beta-catenin – imaging, WNT3A-conditioned medium, mouse C2C12, NPC library, primary screen (AID 1117326; in the data active = nuclear beta-catenin stimulation mostly above about 4.2%, no sharp cut-off; inactive = mostly below about 10%). As to conditions: stronger effect = higher value.
A short description of experiment [2]: stimulators of insulin release from INS-1E, primary screen, cell-based, 5 mM glucose, NPC library (AID 1117329;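 active = compound raises insulin release from rat beta cells at 5 mM glucose, no numeric limit stated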). The note with it: rat INS-1E insulin secretion, at 10 µM, stronger effect = higher value.
Experiment [3] in a line: growth inhibition of GSK3B-pretreated HCT116 cells – cell-based, CellTiter-Glo, 0.2 to 20 µM (AID 1117336;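 active = compounds lowering colon cancer cell viability after pretreatment blocking the GSK3B kinase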). As to conditions: HCT116 viability after GSK3B inhibitor, at 20 µM, stronger effect = higher value.
Experiment [4] in a line: inhibition of endothelial tube formation, primary screen, imaging, VEGF stimulated, CD31 staining, tube area, NPC library (AID 1117340;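 active = compound that reduces growth-factor-driven endothelial tube area in a mixed cell culture, no cutoff stated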). As to conditions: VEGF-stimulated ADSC/ECFC co-culture, at 10 µM, stronger effect = higher value.
Experiment [5] in a line: GLP1 release stimulators, primary, NCI-H716, NPC library (AID 1117341;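 active = compound raises GLP1 secretion from the human gut endocrine cells, with no numeric limit stated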). As to conditions: NCI-H716 cells, at 10 µM, stronger effect = higher value.
A short description of experiment [6]: HCT116 colon cancer cell growth inhibition, primary screen, CellTiter-Glo luminescence, NPC library (AID 1117342;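 active = compounds that lower survival of HCT116 colon cancer cells in the luminescence readout, no numeric limit stated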). The note with it: at 20 µM (top of the series).
The nature of experiment [7]: reduced SW480 viability measured with CellTiter-Glo, NPC library, primary (AID 1117343;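 active = compounds that lower viability of the colon cancer cells in the luminescence readout, with no numeric limit stated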). As to conditions: CellTiter-Glo luminescence; at 20 µM (top of the series).
Experiment [8] is described as follows: NPC library primary testing for decreased DLD-1 cell viability via CellTiter-Glo (AID 1117346;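 active = compounds that lower survival of DLD-1 colon cancer cells in the luminescence readout, no cutoff given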). As to conditions: DLD-1 viability, CellTiter-Glo luminescence; at 20 µM (top of the series).
Experiment [9] addresses 6-phosphogluconate dehydrogenase, decarboxylating (Homo sapiens) (UniProt P52209). Kind of experiment: inhibition of human phosphogluconate dehydrogenase – biochemical, recombinant enzyme, NADPH absorbance, primary screen (AID 1159550;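 active = at least 20% inhibition of 6-phosphogluconate dehydrogenase activity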). The note with it: recombinant 6PGD, NADPH absorbance 341 nm; at 10 µM; stronger effect = higher value.
Experiment [10] is described as follows: EMT-state selective cytotoxicity in co-culture – imaging, PC-3E GFP, TEM4-18 mCherry, primary screen (AID 1345086;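 active = compounds killing one labelled cell type while sparing the other, by normalised counts and ratio limits, not self-fluorescent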;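 for all read-outs here: cells exposed to compound for 72 h before imaging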;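 for red/green cell ratio (normalised): normalised mesenchymal count divided by normalised epithelial count so high means epithelial killing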). The note with it: PC-3E GFP / TEM4-18 mCherry co-culture, imaging cell counts, at 1 µM; for red/green cell ratio (normalised): actives lie on both sides, counts scaled to control wells, 1 = unselective.
The nature of experiment [11]: MELAS cybrid and Rieske KO viability enhancers – cell-based, MELAS cybrids, Rieske KO mouse fibroblasts, CellTiter-Glo, primary screen (AID 1508586;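 active = mean z-score across replicates of 1.96 or higher in either the MELAS or the Rieske mutant cell line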;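 note: z relative to plate mean and SD of compound and empty wells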). The note with it: low glucose.
In experiment [12] the target is NAD(+) hydrolase SARM1 (Homo sapiens) (UniProt Q6SZW1). Nature of the experiment: blocking NAD cleavage by SARM1 SAM-TIR – cell lysate, NAD-Glo luminescence (AID 1508614;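 active = compound whose remaining NAD level is above about 45 nM, limit read from the data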;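 note: higher remaining NAD means stronger inhibition of SARM1 NADase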). As to conditions: SAM-TIR HEK293T lysate NADase, at 1 µM, stronger effect = higher value.
Sequence of NAD(+) hydrolase SARM1 (Homo sapiens) (Q6SZW1 whole entry, looked up): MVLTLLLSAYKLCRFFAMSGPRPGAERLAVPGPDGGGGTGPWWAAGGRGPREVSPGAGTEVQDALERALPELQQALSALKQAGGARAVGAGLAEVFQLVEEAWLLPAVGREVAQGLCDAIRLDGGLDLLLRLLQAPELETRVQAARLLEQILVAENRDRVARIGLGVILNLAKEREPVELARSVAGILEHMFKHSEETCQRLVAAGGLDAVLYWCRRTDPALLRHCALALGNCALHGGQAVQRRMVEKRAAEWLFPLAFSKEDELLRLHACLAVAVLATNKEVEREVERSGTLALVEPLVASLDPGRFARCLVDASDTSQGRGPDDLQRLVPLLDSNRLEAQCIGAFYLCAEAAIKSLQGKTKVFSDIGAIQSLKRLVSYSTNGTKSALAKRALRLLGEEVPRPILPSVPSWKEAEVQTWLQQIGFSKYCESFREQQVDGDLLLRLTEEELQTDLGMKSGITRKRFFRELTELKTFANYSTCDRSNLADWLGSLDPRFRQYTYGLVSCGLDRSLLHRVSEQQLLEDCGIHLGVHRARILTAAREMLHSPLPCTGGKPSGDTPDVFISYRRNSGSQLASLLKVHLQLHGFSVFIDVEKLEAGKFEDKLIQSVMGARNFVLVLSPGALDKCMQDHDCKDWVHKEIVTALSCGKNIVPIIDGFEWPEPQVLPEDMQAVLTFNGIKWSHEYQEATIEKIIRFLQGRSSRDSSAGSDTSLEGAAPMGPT
In experiment [13] the test system is F380Y. Kind of experiment: BK channel mutant inhibitors and activators – cell-based, U2OS BacMam, thallium flux, beta subunits, selectivity assay, profiling panel (AID 1259406).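 Note: initial slope of Thallos dye fluorescence rise after thallium is added; log ratio against the mean of 0.3% DMSO vehicle wells on the same plate.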 The note with it: U2OS BacMam BK variants, at 30 µM.
The test system of experiment [14] is F380Y/beta1. The description is as above. As to conditions: U2OS BacMam BK variants, at 30 µM.
Experiment [15] relates to F380Y/beta2Delta. Described as above. The note with it: U2OS BacMam BK variants, at 30 µM.
Experiment [16] deals with F380Y/beta4. The description is as above. The note with it: U2OS BacMam BK variants, at 30 µM.
For experiment [17], the target named is Calcium-activated potassium channel subunit alpha-1 (Homo sapiens) + Leucine-rich repeat-containing protein 26 (Homo sapiens) (UniProt Q12791+Q2I0M4). The experiment is described as above. As to conditions: U2OS BacMam BK variants, F380Y/Slo1WT/gamma1, at 30 µM.
Sequence of Calcium-activated potassium channel subunit alpha-1 (Homo sapiens) + Leucine-rich repeat-containing protein 26 (Homo sapiens) (Q2I0M4 whole entry, looked up, one chain of several): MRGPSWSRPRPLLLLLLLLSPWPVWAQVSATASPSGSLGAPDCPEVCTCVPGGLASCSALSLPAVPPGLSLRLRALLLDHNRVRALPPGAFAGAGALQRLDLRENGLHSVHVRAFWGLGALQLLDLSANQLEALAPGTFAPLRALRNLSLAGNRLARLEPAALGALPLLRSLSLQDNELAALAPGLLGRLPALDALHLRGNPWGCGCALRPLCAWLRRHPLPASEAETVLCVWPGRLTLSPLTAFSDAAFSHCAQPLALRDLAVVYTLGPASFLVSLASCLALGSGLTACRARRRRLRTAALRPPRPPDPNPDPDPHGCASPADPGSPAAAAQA
Experiment [18] has as its system R275C. The experiment is described as above. As to conditions: U2OS BacMam BK variants, at 30 µM.
Experiment [19] is described as follows: viability loss with induced miR-34 in A549 – imaging, A549 dox-inducible miR-34, nuclei and caspase counts, primary screen (AID 1347080;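 active = compounds whose cell count with miR-34 switched on is under 0.7 times the count with it off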). The note with it: A549 miR-34 inducible, Hoechst nuclei count, 48 h.
The mark [20] stands for this setting: measured here: epithelial PC-3E GFP cell survival.
Setting [21] is: measured here: mesenchymal TEM4-18 mCherry cell survival.
Setting [22] is: MELAS cybrid survival, CellTiter-Glo 48 h, stronger effect = higher value.
The mark [23] stands for this setting: Rieske KO mouse fibroblast survival, CellTiter-Glo 72 h.

“And” between values parts separate entries of the source, which are not always exact repeats. Equal values may be shown once. The source made the active and inactive calls.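 Rule for the calls, unless noted: active = thallium flux through the channel raised or lowered by more than 3 SD from vehicle-only wells, actives on both sides; inactive = the rest.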

Sequence of 6-phosphogluconate dehydrogenase, decarboxylating (Homo sapiens) (P52209 whole entry, looked up): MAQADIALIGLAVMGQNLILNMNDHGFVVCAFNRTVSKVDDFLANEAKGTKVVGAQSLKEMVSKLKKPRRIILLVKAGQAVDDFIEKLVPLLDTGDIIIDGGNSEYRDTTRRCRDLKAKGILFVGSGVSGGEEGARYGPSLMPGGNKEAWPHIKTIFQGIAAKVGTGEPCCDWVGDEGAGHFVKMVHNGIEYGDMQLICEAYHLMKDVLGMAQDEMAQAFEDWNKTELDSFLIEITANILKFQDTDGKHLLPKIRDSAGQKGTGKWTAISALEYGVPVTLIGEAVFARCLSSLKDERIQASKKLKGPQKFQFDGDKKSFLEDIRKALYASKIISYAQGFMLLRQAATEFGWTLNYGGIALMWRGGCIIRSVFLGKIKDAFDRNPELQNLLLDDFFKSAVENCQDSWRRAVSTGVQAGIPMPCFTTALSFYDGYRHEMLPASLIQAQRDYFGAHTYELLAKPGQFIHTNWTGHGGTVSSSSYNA

Turning to `CC(COc1ccccc1)N(CCCl)Cc1ccccc1` (stereo not given), the nuclear beta-catenin stimulation was 1.1% (inactive) in experiment [1] (at 10 µM) and -0.3% in experiment [1] (stimulation, at 2 µM). In addition, the insulin secretion stimulation in experiment [2] is 2.8% (inactive). Besides, the viability decrease in [3] is -32.1% (inactive). Also, the tube area decrease in experiment [4] is 7% (inactive). Moreover, the GLP1 secretion stimulation in experiment [5] is 3.8% (inactive). Moreover, the inhibition of viability in experiment [6] was -3.6% (inactive). Further, the viability decrease (inhibition) in experiment [7] was 13% (inactive); in experiment [8], -2.9% (inactive). In addition, the inhibition in [9] is 0.0837% (inactive). Moreover, the red/green cell ratio (normalised) in experiment [10] was 1.22 (inactive). The normalised cell number in [10] (setting [20]) turned out to be 1.17; in [10] (setting [21]), 1.43. Further, the z-score in experiment [11] (setting [22]) is -0.333 (inactive) and -0.71 (inactive) and -0.596 (inactive); in [11] (setting [23]), 0.469 and 0.0989 and -0.341. Moreover, the remaining NAD in experiment [12] was 10 nM (inactive). The log fold change Tl+ flux was -0.0529 (inactive) in [13]; -0.00151 (inactive) in [14]; -0.054 (inactive) in experiment [15]; -0.0516 (inactive) in [16]; -0.0217 (inactive) in experiment [17]; -0.0819 (inactive) in experiment [18].

Turning to `CCn1cc(C(=O)O)c(=O)c2cc(F)c(N3CCN(C)CC3)cc21`, the nuclear beta-catenin stimulation in experiment [1] (at 10 µM) is 3.6% (inactive); in experiment [1] (stimulation, at 2 µM), 1.2%. The insulin secretion stimulation in [2] is -0.5% (inactive). For the same compound, in experiment [3], the viability decrease was -12.5% (inactive). In addition, in experiment [4], the tube area decrease is 25.6% (inactive). The GLP1 secretion stimulation in [5] was 3.5% (inactive). Further, in experiment [6], the inhibition of viability was -14.7% (inactive). Moreover, the viability decrease (inhibition) was -27.3% (inactive) in experiment [7] and -10.3% (inactive) in [8]. Further, in experiment [9], the inhibition is 5% (inactive). In experiment [10], the red/green cell ratio (normalised) was 1.22 (inactive). The results for the normalised cell number in experiment [10] (setting [20]) and in experiment [10] (setting [21]) were 1.13 and 1.38, respectively. Moreover, in [12], the remaining NAD was 10 nM (inactive). For the same compound, the log fold change Tl+ flux in [13] was -0.0273 (inactive); in experiment [14], -0.000461 (inactive); in experiment [15], -0.0112 (inactive); in experiment [16] it was 0.0266 (inactive); in [17] it was -0.0628 (inactive); in [18], -0.0565 (inactive).

On to `COc1ccccc1OCC(O)COC(N)=O` (stereo not given), for which the nuclear beta-catenin stimulation in experiment [1] (at 10 µM) was -2.7% (inactive); in experiment [1] (stimulation, at 2 µM) it was -1.9%. The insulin secretion stimulation in experiment [2] is -1.2% (inactive). Moreover, the viability decrease in experiment [3] was -1% (inactive). Also, the tube area decrease in experiment [4] is 8.8% (inactive). The GLP1 secretion stimulation in experiment [5] is -4% (inactive). Also, the inhibition of viability in [6] is -3.97% (inactive). The viability decrease (inhibition) in experiment [7] is 11.1% (inactive); in [8], -10.7% (inactive). Further, the inhibition in [9] is -17.6% (inactive). The red/green cell ratio (normalised) in experiment [10] is 0.97 (inactive). Besides, the values for the normalised cell number in experiment [10] (setting [20]) and in experiment [10] (setting [21]) were 1.19 and 1.16, respectively. In addition, the z-score was -0.379 (inactive) and 0.493 (inactive) in experiment [11] (setting [22]); -0.0724 and 0.212 in [11] (setting [23]). Moreover, the remaining NAD in [12] is 10 nM (inactive). Besides, the log fold change Tl+ flux is 0.00752 (inactive) in experiment [13]; 0.0402 (inactive) in experiment [14]; -0.0478 (inactive) in experiment [15]; 0.0136 (inactive) in [16]; 0.0335 (inactive) in experiment [17]; 0.00553 (inactive) in [18].

Take `Cc1onc(-c2c(Cl)cccc2Cl)c1C(=O)N[C@@H]1C(=O)N2[C@@H]1SC(C)(C)[C@@H]2C(=O)O`: the nuclear beta-catenin stimulation in [1] (at 10 µM) is 1.5% (inactive); in experiment [1] (stimulation, at 2 µM), 1.3%. The insulin secretion stimulation in [2] was 1.5% (inactive). The viability decrease in experiment [3] was -15.4% (inactive). Also, in [4], the tube area decrease is 1.6% (inactive). Moreover, the GLP1 secretion stimulation in experiment [5] was 0% (inactive). For the same compound, the inhibition of viability in experiment [6] is -4.23% (inactive). Besides, the viability decrease (inhibition) was 18.3% (inactive) in experiment [7] and -11.8% (inactive) in experiment [8]. Besides, in [9], the inhibition is -8.13% (inactive). The red/green cell ratio (normalised) in [10] is 1.32 (inactive). Also, the values for the normalised cell number in experiment [10] (setting [20]) and in experiment [10] (setting [21]) were 1.26 and 1.67, respectively. Also, the fold change in experiment [19] (stronger effect = lower value, cell number ratio, induced over uninduced) is 0.978 (inactive) and 0.899 (inactive) and 0.89 (inactive); in experiment [19] (measured here: relative caspase fold change +Dox/-Dox), 0.333 and 1.39 and 0.886. The cell count in experiment [19] (measured here: total cells with miR-34 induction, stronger effect = lower value) was 10400 and 7750 and 11800; in experiment [19] (measured here: total cells without miR-34 induction), 10700 and 8620 and 13200. For the same compound, the z-score in [11] (setting [22]) is 0.18 (inactive); in experiment [11] (setting [23]), 0.0231. In addition, in experiment [12], the remaining NAD was 10 nM (inactive). Moreover, the log fold change Tl+ flux in experiment [13] was 0.01 (inactive); in experiment [14], -0.0941 (inactive); in [15], -0.00879 (inactive); in experiment [16] it was 0.00974 (inactive); in experiment [17], 0.0705 (inactive); in [18], -0.0255 (inactive).
